This note sets out measurements from PubChem BioAssay (NCI).

Values joined by “and” are separate entries in the source; they are usually repeats but may differ in a detail not shown here. Equal entries are not always repeated. This is part of a sample that, as a whole, favours compounds with a hit. Of some 79,000 tested, about 15% had one in any assay. Some structures have more than one record in an assay (separate samples or runs), and their calls can disagree. Active and inactive are the calls of the source. No stated cut-off is given here; in the data, active means growth inhibition above about 70%; inactive means the rest.

The assay in a line: NCI Yeast Anticancer Drug Screen. Data for the mlh1 strain (AID 171).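 Further: 0% = growth of vehicle-treated control cultures of the same strain.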 The settings on record: S. cerevisiae mlh1 strain growth inhibition, stronger effect = higher value. As to the method:
Growth inhibition of yeast strains with defined genetic alterations is measured as a screen for potential anti-cancer activity. Selected strains with alterations in DNA damage repair or cell cycle control were exposed to compounds and growth inhibition was measured relative to vehicle treated controls. The strain used in this assay is mlh1

Regarding `Nc1cccc2cc(Cl)cnc12`, the growth inhibition is -40% (inactive) (at 1.2 µM); -41% (inactive) (at 3.7 µM); -40% (inactive) (at 11.0 µM); -33% (inactive) (at 33.0 µM); 49% (inactive) (at 100.0 µM).
`COc1ccc2[nH]c3c(C)c4cc[n+](C)cc4c(C)c3c2c1`: the growth inhibition runs as follows: (at 1.2 µM) 34% (inactive) and 19% (inactive); (at 3.7 µM) 34% (inactive) and 35% (inactive); (at 11.0 µM) 41% (inactive); (at 33.0 µM) 56% (inactive); (at 100.0 µM) 46% (inactive) and 77% (active).
Regarding `CN(C)/N=N/c1nc[nH]c1C(N)=O`, the growth inhibition was -2% (inactive) (at 1.2 µM); -2% (inactive) (at 3.7 µM); 0% (inactive) (at 11.0 µM); 0% (inactive) (at 33.0 µM); 97% (active) (at 100.0 µM).
As for `CC(C)(C(=O)NN)c1ccccc1`, the growth inhibition by setting is: (at 1.2 µM) 3% (inactive); (at 3.7 µM) 5% (inactive); (at 11.0 µM) 21% (inactive); (at 33.0 µM) 46% (inactive); (at 100.0 µM) 91% (active).
For `Nc1c([N+](=O)[O-])cc2c3c(cccc13)CC2` the same measures were 5% (inactive), 14% (inactive), 20% (inactive), 28% (inactive) and 53% (inactive).
For `O=CC(=C(I)I)c1ccccc1` the same measures were 13% (inactive), 32% (inactive), 81% (active), 97% (active) and 85% (active).
In the case of `CCC(C)/C(C)=N/NC(N)=O` (stereo not given), the growth inhibition is 1% (inactive) (at 1.2 µM); 1% (inactive) (at 3.7 µM); 2% (inactive) (at 11.0 µM); 1% (inactive) (at 33.0 µM); 0% (inactive) (at 100.0 µM).
As for `CN(C)CCNC(=O)c1cccc2nc3c(ccc4ccccc43)nc12`, the growth inhibition runs as follows: (at 1.2 µM) -1% (inactive); (at 3.7 µM) 0% (inactive); (at 11.0 µM) 3% (inactive); (at 33.0 µM) 28% (inactive); (at 100.0 µM) 98% (active).
